# Reference: publication PMC4336329 (PLoS ONE, 2015)
# Out of some 310,000 compounds screened, about 14,000 (4.5%) showed an effect of 50% or more. Effects have a minus sign here. What follows is part of a selection rich in strong results, with near analogues and random picks from the rest.
# Target: human ether-à-go-go-related gene (hERG) potassium channel (human, UniProt Q12809)
# Test: primary screen, population patch clamp on CHO cells stably expressing hERG; higher = less effect of the substance
# 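Note: peak tail current of the secondary pulse compared with the same well before compound.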
# Sequence of human ether-à-go-go-related gene (hERG) potassium channel (Q12809 whole entry, looked up): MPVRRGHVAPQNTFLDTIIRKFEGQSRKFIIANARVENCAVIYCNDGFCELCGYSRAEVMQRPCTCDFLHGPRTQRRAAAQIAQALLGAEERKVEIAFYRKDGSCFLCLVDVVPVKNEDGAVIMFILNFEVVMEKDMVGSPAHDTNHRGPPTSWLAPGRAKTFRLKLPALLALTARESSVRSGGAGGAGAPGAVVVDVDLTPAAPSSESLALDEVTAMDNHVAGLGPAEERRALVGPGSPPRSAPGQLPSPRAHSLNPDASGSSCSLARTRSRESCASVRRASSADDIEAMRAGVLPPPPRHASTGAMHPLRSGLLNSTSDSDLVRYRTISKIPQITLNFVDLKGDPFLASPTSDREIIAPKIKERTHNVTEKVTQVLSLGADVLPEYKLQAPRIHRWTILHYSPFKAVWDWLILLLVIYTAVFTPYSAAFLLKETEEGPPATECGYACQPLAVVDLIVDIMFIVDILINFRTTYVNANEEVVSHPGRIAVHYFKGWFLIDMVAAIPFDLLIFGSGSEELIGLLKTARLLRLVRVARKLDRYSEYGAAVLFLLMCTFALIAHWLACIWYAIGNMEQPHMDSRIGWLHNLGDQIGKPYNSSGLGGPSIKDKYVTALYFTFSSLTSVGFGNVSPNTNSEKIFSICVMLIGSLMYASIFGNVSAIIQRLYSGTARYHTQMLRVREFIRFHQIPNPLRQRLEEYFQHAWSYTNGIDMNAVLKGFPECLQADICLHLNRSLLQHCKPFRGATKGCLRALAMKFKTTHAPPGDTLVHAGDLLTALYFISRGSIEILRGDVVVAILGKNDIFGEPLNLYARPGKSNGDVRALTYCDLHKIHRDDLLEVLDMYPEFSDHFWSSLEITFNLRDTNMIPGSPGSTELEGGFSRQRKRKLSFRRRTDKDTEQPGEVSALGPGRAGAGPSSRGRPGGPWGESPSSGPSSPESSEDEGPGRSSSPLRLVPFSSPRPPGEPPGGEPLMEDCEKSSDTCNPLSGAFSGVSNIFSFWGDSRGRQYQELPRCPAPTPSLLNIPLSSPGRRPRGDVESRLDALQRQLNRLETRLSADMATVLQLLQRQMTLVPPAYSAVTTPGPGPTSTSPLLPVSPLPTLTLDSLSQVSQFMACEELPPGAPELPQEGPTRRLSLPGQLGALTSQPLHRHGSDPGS
row,SMILES,"hERG current change (%, negative = inhibition) at 10uM [%]"
1,CN(Cc1cc2ccccc2[nH]c1=O)C(=O)C1CCCCC1,-71.6
2,CCc1nnc(NC(=O)c2sc3nc4c(cc3c2N)CCCCCC4)s1,4.75
3,Fc1cccc(CNC2CCN(CCc3ccccc3)CC2)c1,-42.8
4,Cc1ccc(NC(=O)CN2CCCCC2)c2c1CC(C)(C)O2,1.17
5,CCOc1cccc2sc(N(CCN(C)C)C(=O)c3ccc(Br)s3)nc12.Cl,-30.3
6,CCOC(=O)c1ccc(NC(=O)Cn2c(=O)oc3ccccc32)cc1,10.9
7,COc1ccc(C2=CC(=O)C[C@H](c3ccc(F)cc3)C2)cc1F,-16.5
8,COc1ccc2c(C)cc(N3CCCCCC3)nc2c1.O=C(O)C(=O)O,-82
9,COc1ccc(OCc2cc(C(=O)N3CCC(OC)CC3)no2)c2ccccc12,14.4
10,COC(=O)C1CCN(C(=O)c2cc3ccccc3oc2=O)CC1,-7.44
11,COc1ccc(Cl)cc1C(=O)OCC(=O)NCc1cccs1,-28.1
12,CCN1CCN(c2cc(C)c3cc(NC(=O)c4ccc(C)c(C)c4)ccc3n2)CC1,-43.3
13,COCCn1c(SCC(=O)Nc2cc(C)nn2-c2ccccc2)nnc1-c1ccncc1,-37.7
14,O=C(CSc1ccc(-c2ccco2)nn1)c1ccc(F)cc1,-25.8
15,CCCOc1ccc2oc(=O)c3c(c2c1)CCCN3C(=O)CN(C)Cc1ccccc1,-29.7
16,CN1CCN(CCCN2c3ccccc3Sc3ccc(S(=O)(=O)N(C)C)cc32)CC1.CS(=O)(=O)O,-57.4
17,Cn1cc(CN2CCN(CCO)CC2)c(-c2ccc(Oc3ccccc3)cc2)n1,-32.3
18,COc1cc(C(=O)OCCN2CCOCC2)cc(OC)c1OC,-5.95
19,COc1ccc(-c2cc(NCc3ccccn3)n3ncnc3n2)cc1,-23.5

row,SMILES,"hERG current change (%, negative = inhibition) at 10uM [%]"
1,COc1ccc(NC(=O)c2cn(CCC#N)nc2-c2cc3ccccc3o2)cc1,-0.308
2,CC(=O)Nc1ccc(CN2CCCCCCC2)cc1,-4.11
3,Nn1c(SCC(=O)NC2CCCCC2)nnc1-c1ccco1,4.3
4,Cc1ccc(CN2CCN(Cc3cn[nH]c3-c3cccc(F)c3)CC2CCO)o1 (stereo not drawn),-25.8
5,Cc1ccc(OC(=O)c2cccc(S(=O)(=O)N3CCN(C)CC3)c2)c(Br)c1,-19.5
6,CCOC(=O)c1cc2c(=O)n3cccc(C)c3nc2n(CCCOC)c1=NC(=O)c1cccnc1,-78.6
7,O=[N+]([O-])c1cccc(/C=N/N2CCN(Cc3ccccc3)CC2)c1,-0.159
8,Cn1cccc1C(=O)c1cccc([N+](=O)[O-])c1,-52.9
9,CC(=O)c1cc(F)c(N2CCN(C(=O)Cc3ccccc3)CC2)cc1C,-11.5
10,O=C(c1ccc2c(c1)N(Cc1ccc(F)cc1)CCS2)N1CCOCC1,-23.3
11,O=C(N/N=C/c1ccsc1)c1ccc2ccccc2n1,-2.2
12,COc1ccccc1N1CCN(CC(O)COCCOc2ccc(Br)cc2)CC1.Cl (stereo not drawn),-58.8
13,Cl.c1ccc(CCNCc2ccccc2)cc1,-9.4
14,COc1ccc(C2(C(=O)Nc3ccc(C(=O)O)cc3)CCOCC2)cc1,9.95
15,Cc1cc(C)cc(N(CC(=O)N2CCC(C)CC2)S(=O)(=O)c2ccccc2)c1,-70.3
16,Cc1ccc(-c2noc(CN3CCC(C(N)=O)CC3)n2)cc1,21.9
17,Cc1cc(NC(=O)CCN2CCCCC2)ccc1Br,-72.8
18,Cc1cc(N2CCN(C)CC2)nc2ccc(NC(=O)c3ccc(Br)o3)cc12,-77.4
19,O=C(NC1CCN(Cc2ccccc2)CC1)c1ccc(CS(=O)c2ccc(F)cc2)o1 (stereo not drawn),-22.4

row,SMILES,"hERG current change (%, negative = inhibition) at 10uM [%]"
1,CC(=O)c1ccc(N2CCN(C(=O)CCS(=O)(=O)c3ccc(C)cc3)CC2)cc1,-41
2,O=C(c1ccc(=O)n(Cc2ccccc2)n1)N1CCN(C/C=C/c2ccccc2)CC1,-51.9
3,O=C(N1CCOCCOc2ccccc2OCCOCC1)C(F)(F)F,6.2
4,O=C(Nc1ccc(Br)cc1F)c1ccc2c(c1)OCCO2,12.3
5,CC(O)c1nc2ccccc2n1CCCOc1ccccc1 (stereo not drawn),-7.48
6,CC1=C(C(=O)OCC2CCCO2)C(c2ccccc2)C2=C(CCCC2=O)N1 (stereo not drawn),11.2
7,CC(C)NCC(=O)Nc1c2c(nc3ccccc13)CCC2.O=C(O)C(=O)O,6.26
8,OCC[C@H]1C[C@H](O)[C@@H](O)[C@@]2(CCc3ccccc3CO2)O1,7.83
9,Cc1cc(C)c2nc(N3CCC(C(=O)NCCCN4CCCC4=O)CC3)sc2c1,-25.5
10,Cc1ccc(S(=O)(=O)c2cnc(-c3ccccc3)nc2N2CCCCC2)cc1,25.7
11,COc1ccc(OCC(=O)NCCCCCCNC(=O)COc2ccc(OC)cc2)cc1,10.6
12,CCOc1ccc2nc(NC(=O)CN3CCC(n4nnc5cc(F)ccc54)CC3)sc2c1,-40.1
13,O=C(NC1CCCCC1)N1CCN(C(=O)c2ccco2)CC1,-6.24
14,CCOC(=O)c1ccccc1NC(=O)c1cccc([N+](=O)[O-])c1,12.5
15,Cc1ccccc1-c1nc2cc(NC(=O)C3CC3)ccc2o1,7.97
16,COc1cccc(C(C(=O)NC2CCCC2)N(C(=O)c2ccco2)c2cccc(C(C)=O)c2)c1OC (stereo not drawn),13.9
17,CCn1cc(CN2CCC(n3nccc3NC(=O)c3ccccc3C)CC2)cn1,-58.2
18,Cc1ccccc1N1CCN(C2CCCN(C(=O)CN3CCCC3=O)C2)CC1 (stereo not drawn),5.78
19,COc1ccc2ncc(S(=O)(=O)c3ccccc3)c(N3CCN(c4ccccc4)CC3)c2c1,-8.4
